Where “and” joins values, the source holds several entries; their conditions need not be identical. Identical values can stand only once. Inconclusive results are not listed. More than one record can exist for a structure, and the calls need not agree. Calls of active or inactive are those of the source. The call rests on the fitted dose curve; in most records, active means well fitted curve in the direction sought with a large enough effect; inconclusive means small, poorly fitted or top-dose-only effect, or another doubt; inactive means no such curve, though single readings can be large; an effect the other way counts as inactive or inconclusive.
How the values were obtained:
[1] = target: Glutathione peroxidase 1 (Homo sapiens) (UniProt P07203); test: Primary qHTS Assay for Inhibitors of Recombinant Selenoprotein Glutathione Peroxidase 1 (GPX1) (AID 1845191); further: nearly all actives have a fitted effect of over 65% in size
Outline: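 GR-coupled readout: NADPH consumption tracked by fluorescence, ex 340/em 450 nm, at t=0 and after 15 min at RT. Final mix 10 nM GPX1, 1 mM GSH, 0.5 mM CHP, 0.5 mM NADPH, 100 nM GR, 0.01% BSA, following 30 min enzyme–compound preincubation.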

[2] = target: Phospholipid hydroperoxide glutathione peroxidase GPX4 (Homo sapiens) (UniProt P36969); test: Primary qHTS Assay for Inhibitors of Recombinant Selenoprotein Glutathione Peroxidase 4 (GPX4) (AID 1845192); further: nearly all actives have a fitted effect of over 65% in size; on activity change, negative = inhibition: series mostly up to about 50 µM; on the % scale 0 is the no-effect control and ±100 the full control effect
Outline: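 Steps: GPX4 plus compound, 30 min RT; add GR/GSH/NADPH master mix; start with cumene hydroperoxide; read 340/450 nm fluorescence at 0 and 15 min. Finals were 200 nM GPX4, 1 mM GSH, 0.5 mM CHP, 0.5 mM NADPH, 100 nM GR.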

[3] = target: Luciferin 4-monooxygenase (Photinus pyralis) (UniProt P08659); test: Primary firefly luciferase (FLuc) qHTS assay for identification of artifact compounds. (AID 1845220); further: nearly all actives have a fitted effect of over 60% in size;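 on activity change, negative = inhibition: series mostly up to about 54 µM; plate controls were DMSO vehicle for no effect and no enzyme for full effect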
Outline: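 D-luciferin and ATP (10 uM each, final) in Tris acetate buffer pH 7.6 were incubated with compounds for 15 min at room temperature. The reaction was started with 10 nM Photinus pyralis luciferase and luminescence read after 5 min. Percent inhibition was fitted to a 4-parameter Hill equation.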

[4] = Primary fluorescence-based thiol-reactive (MSTI) qHTS assay for identification of artifact compounds. (AID 1845221); further: nearly all actives have a fitted effect of over 65% in size
Outline: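 Thiol-reactive compounds detected by quenching of 4 uM MSTI fluorescence (525/598 nm) after 1 h room-temperature dark incubation in PBS pH 7.4, 2% DMSO. qHTS titration; percent inhibition Hill-fitted against Acetyl-MSTI/MSTI controls.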

[5] = tested on: Nanoluciferase (engineered Oplophorus gracilirostris luciferase); test: Primary Nanoluciferase (NLuc) qHTS assay for identification of artifact compounds. (AID 1845222)
Outline: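 Diluted conditioned medium from NLuc-expressing S16 cells treated with compounds for 15 min at room temperature, then Nano-Glo substrate added; luminescence read after 5 min. Percent inhibition versus no-enzyme and DMSO controls fitted to 4-parameter Hill equation.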
Potency means the concentration at half of the fitted maximal effect.

Chain of Glutathione peroxidase 1 (Homo sapiens) (P07203 whole entry, looked up): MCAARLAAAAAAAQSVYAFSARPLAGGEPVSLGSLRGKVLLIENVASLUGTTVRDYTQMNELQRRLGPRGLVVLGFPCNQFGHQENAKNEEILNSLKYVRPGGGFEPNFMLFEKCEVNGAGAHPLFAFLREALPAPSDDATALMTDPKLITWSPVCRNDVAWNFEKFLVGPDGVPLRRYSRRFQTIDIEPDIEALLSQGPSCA
Chain of Phospholipid hydroperoxide glutathione peroxidase GPX4 (Homo sapiens) (P36969 whole entry, looked up): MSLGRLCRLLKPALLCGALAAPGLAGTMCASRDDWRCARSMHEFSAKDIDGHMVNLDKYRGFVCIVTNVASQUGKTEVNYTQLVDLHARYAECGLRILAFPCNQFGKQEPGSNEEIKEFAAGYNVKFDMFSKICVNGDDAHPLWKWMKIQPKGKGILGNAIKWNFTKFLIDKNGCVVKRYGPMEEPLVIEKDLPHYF

Cc1nc(N)ncc1-c1nc(N2CCOCC2)c2sc(C(C)(C)O)cc2n1
inactive: Potency [1] | Potency [2] | Potency [3] | Potency [4] | Potency [5]

Cc1cnc(-c2cnc(NCCNc3ccc(C#N)cn3)nc2-c2ccc(Cl)cc2Cl)[nH]1
inactive: Potency [1] | Potency [2] | Potency [3] | Potency [4]
active: Potency [5] 3.38 µM

COc1cc2nccc(Oc3ccc(NC(=O)C4(C(=O)Nc5ccc(F)cc5)CC4)cc3)c2cc1OC
inactive: Potency [1] | Potency [2] | Potency [3] | Potency [4] | Potency [5]

COc1cc2c(Oc3ccc(-c4cnc(Nc5ccc(F)cc5)n(C)c4=O)cc3F)ccnc2cc1OCCCN1CCOCC1
inactive: Potency [1] | Potency [2] | Potency [3] | Potency [4] | Potency [5]

CN1CCN(Cc2ccc(NC(=O)Nc3ccc(Oc4cc(NC(=O)C5CC5)ncn4)cc3)cc2C(F)(F)F)CC1
inactive: Potency [1] | Potency [2] | Potency [3] | Potency [4] | Potency [5]

Cc1cc(C(=O)N2CCN(c3cccc(Cl)c3)CC2)n(-c2ccccc2)n1
inactive: Potency [1] | Potency [2] | Potency [3] | Potency [4] | Potency [5]

CC(C)c1noc(N2CCC(COc3ccc(-c4ccc(S(C)(=O)=O)cc4)nc3)CC2)n1
inactive: Potency [1] | Potency [2] | Potency [3] | Potency [4] | Potency [5]

CC(C)(O)CCc1ccc(OCc2cc(-c3cccc(OC(F)F)c3)c3ncccc3c2)cc1
active: Potency [3] 13.5 µM
inactive: Potency [1] | Potency [2] | Potency [4] | Potency [5]

C#Cc1cccc(Nc2ncnc3cc(OC)c(OCCCCCCC(=O)NO)cc23)c1
inactive: Potency [1] | Potency [2] | Potency [3] | Potency [4] | Potency [5]

Cc1ccc(C(=O)Nc2cccc(C(F)(F)F)c2)cc1-c1ccc2nc(NCCN3CCOCC3)ncc2c1
inactive: Potency [1] | Potency [2] | Potency [3] | Potency [4] | Potency [5]

COc1cc(C(=O)N2CCC(N3CCN(C)CC3)CC2)ccc1Nc1ncc2c(n1)N(C)c1ccccc1C(=O)N2C
inactive: Potency [1] | Potency [2] | Potency [3] | Potency [4] | Potency [5]

CS(=O)(=O)c1ccc(-c2cnc(N)c(C(=O)Nc3ccccc3)n2)cc1
inactive: Potency [1] | Potency [2] | Potency [3] | Potency [4] | Potency [5]

COC(=O)c1ccc2c(C(=Nc3ccc(N(C)C(=O)CN4CCN(C)CC4)cc3)c3ccccc3)c(O)[nH]c2c1
inactive: Potency [1] | Potency [2] | Potency [3] | Potency [4] | Potency [5]

O=C(Cc1ccc(-c2ccc(OCCN3CCOCC3)cc2)cn1)NCc1ccccc1
inactive: Potency [1] | Potency [2] | Potency [3] | Potency [4] | Potency [5]

COc1cc(-c2nn(C3CCC(N4CCN(C(C)=O)CC4)CC3)c3ncnc(N)c23)ccc1NC(=O)c1cc2ccccc2n1C (centres undefined)
inactive: Potency [1] | Potency [2] | Potency [3] | Potency [4] | Potency [5]

CC(C)CC(=O)Nc1n[nH]c2c1CN(C(=O)C1CCN(C)CC1)C2(C)C
inactive: Potency [1] | Potency [2] | Potency [3] | Potency [4] | Potency [5]

CNC(=O)c1ccc(N2C(=S)N(c3cnc(C#N)c(C(F)(F)F)c3)C(=O)C23CCC3)cc1F
inactive: Potency [1] | Potency [2] | Potency [3] | Potency [4] | Potency [5]

CCc1cc2c(cc1N1CCC(N3CCOCC3)CC1)C(C)(C)c1[nH]c3cc(C#N)ccc3c1C2=O
inactive: Potency [1] | Potency [2] | Potency [3] | Potency [4] | Potency [5]

c1ccc2c(CCNc3ccc(Nc4ccncc4)cc3)c[nH]c2c1
active: Potency [4] 2.67 µM
inactive: Potency [1] | Potency [2] | Potency [3] | Potency [5]

COc1ccc2c(c1)CC[C@@H](CN(C)CC(=O)O)[C@H]2c1ccccc1
inactive: Potency [1] | Potency [2] | Potency [3] | Potency [4] | Potency [5]

NC(=O)Nc1cc(-c2cccc(F)c2)sc1C(=O)N[C@H]1CCCNC1
inactive: Potency [1] | Potency [2] | Potency [3] | Potency [4] | Potency [5]

NCC(=O)Nc1ccc(-n2nc(C(F)(F)F)cc2-c2ccc3c(ccc4ccccc43)c2)cc1
inactive: Potency [1] | Potency [2] | Potency [3] | Potency [4] | Potency [5]

Cc1ccc(NC(=O)C2(c3ccc4c(c3)OC(F)(F)O4)CC2)nc1-c1cccc(C(=O)O)c1
inactive: Potency [1] | Potency [3] | Potency [4] | Potency [5]
inactive and 14.1 µM (active): Potency [2]

C=CC(=O)Nc1cccc(Oc2nc(Nc3ccc(N4CCN(C)CC4)cc3OC)ncc2Cl)c1
inactive: Potency [1] | Potency [2] | Potency [3] | Potency [5]
active: Potency [4] 2.67 µM

O=C(CCCCCCC(=O)Nc1ccc([C@H]2O[C@@H](CSc3nc(-c4ccccc4)c(-c4ccccc4)o3)C[C@@H](c3ccc(CO)cc3)O2)cc1)NO
inactive: Potency [1] | activity change, negative = inhibition [2] -22.8% [at 9.73 µM] | Potency [3] | Potency [4] | Potency [5]

Cc1cnc(Nc2ccc(F)cc2Cl)nc1-c1c[nH]c(C(=O)N[C@H](CO)c2cccc(Cl)c2)c1
inactive: Potency [1] | Potency [2] | Potency [3] | Potency [4] | Potency [5]

O=C(c1cncc(Br)c1)N1CCC(N2CCCC2)CC1
inactive: Potency [1] | Potency [2] | Potency [3] | Potency [4] | Potency [5]

O=C(Nc1nc2cccc(-c3ccc(CN4CCS(=O)(=O)CC4)cc3)n2n1)C1CC1
inactive: Potency [1] | Potency [2] | Potency [3] | Potency [4] | Potency [5]

C1Cc2[nH]nc(-c3nn[nH]n3)c2C1
inactive: Potency [1] | Potency [2] | Potency [3] | Potency [4] | Potency [5]

COC(=O)Nc1nc2ccc(C(=O)c3ccc(F)cc3)cc2[nH]1
inactive: Potency [1] | Potency [2] | Potency [3] | Potency [4] | Potency [5]

Cc1cn(-c2cc(NC(=O)c3ccc(C)c(Nc4nccc(-c5cccnc5)n4)c3)cc(C(F)(F)F)c2)cn1
inactive: Potency [1] | Potency [2] | Potency [3] | Potency [4] | Potency [5]

Cn1cc(-c2[nH]c3cc(NC(=O)[C@H](N)C4CCCCC4)cc4c3c2C=NNC4=O)cn1
inactive: Potency [1] | Potency [2] | Potency [3] | Potency [5]
active: Potency [4] 21.2 µM

C[C@]12CC[C@H](O)CC1=CCC1C2CC[C@]2(C)C(n3cnc4ccccc43)=CCC12 (some centres undefined)
inactive: Potency [1] | Potency [2] | Potency [3] | Potency [4] | Potency [5]

CC(C)c1cc(C(=O)N2Cc3ccc(CN4CCN(C)CC4)cc3C2)c(O)cc1O
inactive: Potency [1] | Potency [2] | Potency [3] | Potency [4] | Potency [5]

Fc1cc(-c2cccc3ncc(-c4cnn(C5CCNCC5)c4)nc23)cc(F)c1CN1CCOCC1
inactive: Potency [1] | Potency [2] | Potency [3] | Potency [4] | Potency [5]

C[C@]1(CO)CN(c2cc(C(=O)Nc3ccc4c(c3)-c3c(c(C(N)=O)nn3-c3ccc(F)cc3)CC4)c(Cl)cn2)C[C@@]1(C)CO
inactive: Potency [1] | Potency [2] | Potency [3] | Potency [4] | Potency [5]

CCN(CC)CCNC(=O)c1ccc2nc(-c3ccccc3)c(-c3ccc(CN4CCC(n5c(=O)[nH]c6ccccc65)CC4)cc3)nc2c1
inactive: Potency [1] | Potency [2] | Potency [3] | Potency [4] | Potency [5]

CNC(=O)c1ccc(-c2cnc3ncc(Cc4ccc5ncccc5c4)n3n2)cc1F
inactive: Potency [1] | Potency [2] | Potency [3] | Potency [4] | Potency [5]

c1nc2nc(Nc3ccc(N4CCOCC4)cc3)nc(NC3CCCCC3)c2[nH]1
active: Potency [4] 0.922 µM
inactive: Potency [1] | Potency [2] | Potency [3] | Potency [5]

CC(C)Nc1cc(C(F)(F)F)cc2nc(NC(=O)c3cccnc3)nn12
inactive: Potency [1] | Potency [2] | Potency [3] | Potency [4] | Potency [5]

CNC(=O)c1nn(C)c2c1C(C)(C)Cc1cnc(Nc3ccc(N4CCN(C)CC4)cc3)nc1-2
inactive: Potency [1] | Potency [2] | Potency [3] | Potency [5]

CN(C)c1nc(Cc2ccc(NC(=O)c3ccc4ccccc4c3)cc2)nc(Cl)c1CC(=O)O
inactive: Potency [1] | Potency [2] | Potency [4] | Potency [5]

Cc1cc(CN2CCN(c3c(Br)cnc4nc(-c5ccc(N6CCN(C)CC6)cc5)[nH]c34)CC2)no1
active: Potency [1] 11.4 µM and 12.9 µM
inactive: Potency [3] | Potency [5]
inactive and 14.3 µM (active): Potency [2]

Cn1c2ccccc2c2c3c(c4c5ccccc5n(CCC#N)c4c21)CNC3=O
inactive: Potency [1] | Potency [3] | Potency [5]

Cc1cc(Nc2cc(CN3CCOCC3)c3nc(C)c(Cc4ccc(Cl)cc4F)n3n2)n[nH]1
inactive: Potency [1] | Potency [2] | Potency [3] | Potency [5]

Cc1ccc(CN2CCNCC2)cc1NC(=O)CNc1ccc(F)c(F)c1
inactive: Potency [1] | Potency [2] | Potency [3] | Potency [5]

Cc1ccc(C(=O)Nc2ccc(CN3CCN(C)CC3)c(C(F)(F)F)c2)cc1C#Cc1cnc2cccnn12
inactive: Potency [1] | Potency [2] | Potency [4] | Potency [5]

O=C(O)Cn1nnc(-c2cc(N3CCC(Oc4cc(F)ccc4Br)CC3)no2)n1
inactive: Potency [1] | Potency [3] | Potency [4] | Potency [5]

COc1cccc2nc(-c3cccs3)nc(NN3C(=O)C=C(C)C3=O)c12
inactive: Potency [1] | Potency [4] | Potency [5]

O=C1CCC[C@@H]2[C@H]3CCC[N+]4([O-])CCC[C@@H](CN12)[C@@H]34 (some centres undefined)
inactive: Potency [2] | Potency [3] | Potency [4] | Potency [5]

CC(C)(C)c1cnc(CSc2cnc(NC(=O)C3CCNCC3)s2)o1
inactive: Potency [2]

C=CC(=O)N1CCC[C@@H](n2nc(-c3ccc(Oc4ccccc4)cc3)c3c(N)ncnc32)C1
inactive: Potency [1] | Potency [2] | Potency [3] | Potency [5]

Clc1ccc2ncc(-c3cccc(NC4CNC4)n3)n2c1
inactive: Potency [1] | Potency [3] | Potency [4] | Potency [5]

CCCCCN(CCC12CC3CC(CC(C3)C1)C2)C(=O)NCCCc1ccncc1
inactive: Potency [1] | Potency [2] | Potency [3] | Potency [5]

COc1ccc(-c2cc3c(C)nc(N)nc3n(C3CCC(OCCO)CC3)c2=O)cn1 (centres undefined)
inactive: Potency [3] | Potency [4] | Potency [5]
active: Potency [1] 5.78 µM and 16.1 µM

COc1cc(Nc2ncc(F)c(Nc3ccc4c(n3)N(COP(=O)(O)O)C(=O)C(C)(C)O4)n2)cc(OC)c1OC
inactive: Potency [1] | Potency [2] | Potency [3] | Potency [5]

COc1c(N2C[C@@H]3CCCN[C@H]3C2)c(F)cc2c(=O)c(C(=O)O)cn(C3CC3)c12
active: Potency [2] 18 µM

CC[C@@]1(O)C(=O)OCc2c1cc1n(c2=O)Cc2cc3cc(O)ccc3nc2-1
inactive: Potency [1] | Potency [2] | Potency [3] | Potency [5]

Source: PubChem BioAssay (NCATS)
